Vaccinia mCherry: vaccinia inhibition (mCherry reporter); Vaccinia virus mCherry reporter infection, fluorescence; Potency, µM (highest dose often 36.5 µM), actives largely listed as inhibitors; actives 0.63% (n = 310,000); AID 720579; calls by dose curve; tested in A549 cells; also: nearly all actives have a fitted effect of over 35% in size
VACV Venus inh: inhibitors of vaccinia virus (Venus reporter). actives 0.46% (n = 330,000). Vaccinia virus Venus reporter expression, fluorescence. Potency, µM (doses to about 36.5 µM), most hits filed as inhibitors; calls by dose curve; tested in A549 cells; also: nearly all actives have a fitted effect of over 30% in size
HCV inh: HCV inhibition; AID 651820; Potency, µM (titrated, usually from 41.8 µM), most hits filed as inhibitors; actives 3.4% (n = 340,000); Huh7.5.1 HCVcc-Cre infection, luciferase reporter, 44 h; active = well fitted inhibition curve with a large enough effect; inconclusive = small, poorly fitted or top-dose-only effect, or another doubt; inactive = no such curve, though single readings can be large or run the other way
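Luciferase read-out (15 sec integration) after a 15 min room-temperature substrate step quantifies HCVcc-Cre infection. Cells, 1,000 per well, had compound added 4 h post-plating, then virus at ~0.5 moi, and were cultured 44 h.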
HCMV antiviral: inhibitors of human cytomegalovirus | activity change, negative = inhibition, % at 57.5 µM | AID 1259415 | HFF cells, HCMV-luciferase reporter, 72 h; active compounds read low | actives 4.5% (n = 410,000); in the data active = activity change below about -60%; inconclusive = no clear call, values can overlap the other calls; inactive = above about -39%
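Human foreskin fibroblasts infected with luciferase-reporter HCMV at MOI 1 PFU/cell, compounds at two doses. Luciferase measured 72 h post infection; normalized to buffer-only basal and Salinomycin (10uM) controls.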
FMDV antiviral: antivirals against foot and mouth disease virus. Potency, µM (series often up to 57.9 µM), usual class: inhibitors. actives 1.2% (n = 410,000). FMDV antiviral cell-based qHTS; calls by dose curve; tested in HEK293T cells; also: read-out not given here; nearly all actives have a fitted effect of over 45% in size
Of the large screens only hits and unclear results are named; the others gave an inactive call; ! = not active in a repeat. An excerpt weighted towards active compounds, which were near 7.3% of everything screened.

CCC(C)SCC(=O)Nc1ccc(S(=O)(=O)N2CCOCC2)cc1OC (centres undefined)	HCV inh 11µM
O=C(CCCC(=O)N(c1ccc2c(c1)OCCO2)C(C(=O)NC1CCCCC1)c1ccc(Cl)cc1)Nc1ccccn1 (centres undefined)	HCMV antiviral -68.7 (no result: FMDV antiviral)
COc1ccc(CC(=O)Nc2sc3c(c2C(=O)Nc2cccc(Cl)c2)CCCCC3)cc1	VACV Venus inh inconclusive, HCMV antiviral -106, FMDV antiviral inconclusive (no result: HCV inh)
CCN(CC)c1ccc(NC(=O)CCS(=O)(=O)c2ccc(Br)cc2)c(C)c1	none (no result: Vaccinia mCherry, VACV Venus inh)
Cc1ccc(NNC(=O)c2ccno2)cc1Cl	HCV inh 11µM (no result: Vaccinia mCherry, VACV Venus inh)
O=C(O)c1ccccc1C(=O)N1CCN(c2ncccn2)CC1	none
CCCn1c(=S)[nH]c2cc(C(=O)N3CCN(C4CCCCC4)CC3)ccc2c1=O	none
COc1ccc(C2c3ccc4ccccc4c3Oc3ncn(CCN(C)C)c(=N)c32)cc1 (centres undefined)	Vaccinia mCherry inconclusive, VACV Venus inh inconclusive, HCV inh 2.8µM, HCMV antiviral -99
O=C(N/N=C1\CCSc2ccc(F)cc21)c1cccnc1	none (no result: Vaccinia mCherry, VACV Venus inh)
CCOCCCn1c(SCC(=O)NC(C)C)nc2ccccc2c1=O	HCMV antiviral -107 (no result: Vaccinia mCherry, VACV Venus inh)
CCCc1c(-c2ccccc2)ncn1Cc1ccccc1OC	FMDV antiviral inconclusive (no result: HCV inh)
Cc1cccc2c(Nc3ccc4c(c3)OCO4)nc(CN3CCC(N4CCCCC4)CC3)nc12	none (no result: HCV inh, HCMV antiviral)
CCOC(=O)c1c(NC(=O)c2cccs2)sc2c1CC(C)(C)OC2	HCV inh 7.94µM, FMDV antiviral inconclusive (no result: Vaccinia mCherry)
CCC(CC)C(=O)OCC(=O)Nc1ccc(S(=O)(=O)N2CCOCC2)cc1OC	none (no result: Vaccinia mCherry, VACV Venus inh)
O=[N+]([O-])c1cccc(/C=N/Nc2nc(N3CCOCC3)nc(N3CCOCC3)n2)c1	HCMV antiviral -93
O=C1NC2(CCCCCC2)C(=O)N1Cc1ccccc1Br	none
O=[N+]([O-])c1ccc(-c2nc(NCC3CCCO3)c3ccccc3n2)cc1 (centres undefined)	VACV Venus inh inconclusive, HCV inh inconclusive
CCCCNC(=O)C(C)N(CCN(C)C)C(=O)CCCN1C(=O)NC(c2ccc([N+](=O)[O-])cc2)C(C(=O)OCc2ccccc2)=C1C (centres undefined)	Vaccinia mCherry inconclusive, VACV Venus inh inconclusive, HCV inh 22.4µM (no result: HCMV antiviral)
COc1ccccc1N(CC(=O)N1CCOCC1)S(C)(=O)=O	none
Cc1ccc(C(O)c2ncc(-c3ccc(C(F)(F)F)cc3)[nH]2)cc1F (centres undefined)	VACV Venus inh inconclusive (no result: HCV inh)
CCC(=O)n1nc(-c2ccccc2)nc1SCC(=O)Nc1ccc(C)cc1	none (no result: Vaccinia mCherry, VACV Venus inh)
O=C1CN(C(=O)CSc2nc3ccccc3n2CCc2ccccc2)c2ccccc2N1	HCMV antiviral -60
COc1cc(NC(=O)c2cc(OC)c(OC)c(OC)c2)c(OC)cc1NC(=O)CN1CCCCC1	HCV inh 2.5µM (no result: Vaccinia mCherry)
CC1=CC(C)(C)N2C(=O)C3(NCCc4c3[nH]c3ccccc43)c3cc(C)cc1c32 (centres undefined)	Vaccinia mCherry inconclusive, HCV inh 7.9µM, HCMV antiviral inconclusive
CCOCCCN(Cc1ccco1)C(=O)c1cc2c(=O)[nH]c3ccc(C)cc3c2s1	Vaccinia mCherry inconclusive, HCV inh inconclusive, HCMV antiviral -63!
CCCCNC(=O)c1cc2c(-c3ccc(Cl)cc3)nn(C)c2s1	none
COc1cccc(N2CCN(S(=O)(=O)c3ccc4ccccc4c3)CC2)c1	HCV inh 22.4µM
Clc1nc(NCCc2ccccc2)c2cn[nH]c2n1	HCV inh inconclusive, HCMV antiviral -61, FMDV antiviral inconclusive
Cc1nc(Sc2ccc(Cl)cc2)c(C#N)c(C)c1[N+](=O)[O-]	Vaccinia mCherry inconclusive, HCMV antiviral -75.0, FMDV antiviral inconclusive
CC(OC(=O)c1ccc2ncsc2c1)C(=O)N(C)C1CCCCC1 (centres undefined)	none
CN(C)CCCN(C(=O)c1ccco1)c1nc(-c2ccc(Cl)cc2)cs1	HCV inh 11µM (no result: Vaccinia mCherry, VACV Venus inh)
CCS(=O)(=O)N(C)C[C@@H]1OCc2ccccc2-c2c(n(C)c3ccccc23)C(=O)N([C@H](C)CO)C[C@@H]1C	none (no result: Vaccinia mCherry, VACV Venus inh, HCV inh, FMDV antiviral)
Nc1c(C(=O)OCC2CCCO2)c2nc3ccccc3nc2n1-c1ccc2c(c1)OCCO2 (centres undefined)	HCV inh inconclusive, HCMV antiviral -66.0 (no result: Vaccinia mCherry)
CC1CCCCC1NC(=O)CN1C(=O)CSc2cc(S(=O)(=O)N3CCCCCC3)ccc21 (centres undefined)	HCV inh inconclusive
Cc1ccccc1CN1Cc2cccc3c2[C@H](C=CC3)CC1=O	none (no result: HCV inh, HCMV antiviral, FMDV antiviral)
O=C(Nc1ccc(-c2nc3ccccc3o2)cc1)c1cccnc1	Vaccinia mCherry inconclusive, VACV Venus inh inconclusive, HCV inh inconclusive
CCN(C(=O)CN1C(=O)NC2(CCc3ccccc32)C1=O)C1CCCCC1 (centres undefined)	HCMV antiviral -100
COc1ccc(NC(=O)c2ccccc2SC)cc1	none
COc1ccc(-c2csc(N(CCCN3CCOCC3)C(=O)c3ccco3)n2)cc1	HCV inh 10µM (no result: Vaccinia mCherry, VACV Venus inh)
N/C(=N/OC(=O)c1cccc([N+](=O)[O-])c1)c1cccc([N+](=O)[O-])c1	HCV inh inconclusive
CCOC(=O)C(C)(C)N(Cc1ccc(C)cc1)S(=O)(=O)c1ccc(Cl)c([N+](=O)[O-])c1	Vaccinia mCherry inconclusive, VACV Venus inh inconclusive, HCV inh inconclusive, FMDV antiviral 25µM
COc1ccccc1CNC(=O)Nc1nc(C(N)Cc2ccc(Cl)cc2)cs1 (centres undefined)	Vaccinia mCherry inconclusive, VACV Venus inh inconclusive (no result: HCV inh)
C=C1CCCC2OC(CC3=CC4/C(C)=C/CC(C)CC(/C=C(\C)C(O)C5CC(O)C(O)C(CCC(O)/C=C/C(C)=C/CCC6=NCCC(C3)C64C)O5)OC(=O)CC3OC(C(O)C1)C(O)C3O)CC(O)C2O (centres undefined)	HCMV antiviral -78.5 (no result: Vaccinia mCherry, VACV Venus inh, HCV inh, FMDV antiviral)
COc1ccccc1CNS(=O)(=O)c1cc(C(=O)Nc2cccc(C(F)(F)F)c2)ccc1F	VACV Venus inh inconclusive, HCMV antiviral -67 (no result: HCV inh)
N=C1S/C(=C\c2ccccc2F)C(=O)N1c1ccc(F)cc1	none (no result: Vaccinia mCherry, VACV Venus inh)
Cc1ccccc1OCCn1cc(C(=S)N2CCN(C)CC2)c2ccccc21	HCV inh inconclusive (no result: Vaccinia mCherry, VACV Venus inh)
CCN(CC)CCNC(=O)c1ccc(NC(=O)Nc2cccc3ccccc23)cc1	HCMV antiviral inconclusive
O=C(CCC1CCCC1)N1CCc2c([nH]c3ccccc23)C1c1ccc(F)cc1 (centres undefined)	HCMV antiviral -84 (no result: HCV inh)
Cc1ccc2c(CNCc3cccs3)c(C(=O)O)n(Cc3ccc(F)cc3)c2c1	HCMV antiviral -102 (no result: HCV inh)
CCN1CCC(N[C@H]2C[C@@H](C(=O)NC)N(Cc3cccc4ccccc34)C2)CC1	none (no result: HCV inh, HCMV antiviral)
CCN(c1ccccc1)S(=O)(=O)c1ccc2[nH]cc(C(=O)NC3CCCCC3)c(=O)c2c1	HCMV antiviral -102 (no result: HCV inh)
